In all, about 25,000 sequences were measured (“ln(normalized median fluorescence intensity)”: median about 7.1, highest 2% from about 10 on). Shown is part of a subset that was picked to be rich in the highest values.

The values that follow come from the supplement of paper PMC11417369.

The assay has as its system PfSIP2 AP2 domain 1 (GST-tagged). Put plainly: gcPBM binding intensity (ln(normalized median fluorescence intensity)); higher = stronger DNA binding. The essentials: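 An Agilent 4 × 180k array of primer-extended double-stranded 36-bp intergenic genomic probes, with negative controls, was incubated for 1 h with GST-tagged P. falciparum DNA-binding domains expressed in E. coli. Alexa488 anti-GST antibody detected bound protein, scanned at 488 nm. Binding intensity is the highest Masliner-normalised natural-log median intensity across replicate spots of either probe orientation.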
For the sequence “GTACATATATACATTACACACGGTTTGATTTAAAAA [CACACA_site3379]”, the “gcPBM binding intensity (ln)” value amounted to 7.26.

Regarding “GACACCCATAAATATACACACGCACAACACAAAATA [CACACA_site8944]”, the “gcPBM binding intensity (ln)” value worked out at 7.67.

Consider “ATATAAAGTATGTTAGTGCACTTTTTTTTTTTTTTT [GTGCAC_site9419]”, for which the “gcPBM binding intensity (ln)” value was 11.2.

Take TTTATCTAAATATGTGTGCACTCGTTAATTTTTTTT: the “gcPBM binding intensity (ln)” value was found to be 10.5.

On to “TTAAAAATGAACATATGTACATATATATATATATAT [XGTACX_site7923]”, for which the “gcPBM binding intensity (ln)” value came to 9.39.

Turning to “AGATATATATATAGGTGTACTGGAATGAAATTGTTT [XGTACX_site8200]”, the “gcPBM binding intensity (ln)” value was 6.94.

Consider TAATATAATATATAGGTGCAATATTAACAAAAATTT, for which the “gcPBM binding intensity (ln)” value turned out to be 9.61.

Regarding “TTTATATATTTATTCACACATATAATATTCCGTCGT [CACACA_site6120]”, the “gcPBM binding intensity (ln)” value worked out at 6.88.

For “CATTTTGTAAGATATGCACACATGGATCATATTTTA [CACACA_site423]”, the “gcPBM binding intensity (ln)” value stood at 6.94.

Take GTCTATATATTTTAGGTGCAACGTAAATGTAAAAAT: the “gcPBM binding intensity (ln)” value is 10.7.

For the sequence “AAATATTCATAGTATACACACATTTATTTATAACCA [CACACA_site6502]”, the “gcPBM binding intensity (ln)” value was determined as 6.9.

With “ACATATTTTATTTTTTGTACACATATATTATTTTTT [XGTACX_site6528]”, the “gcPBM binding intensity (ln)” value stood at 7.28.

On to “TTATTTTTATATTTCACACACATATACTTTTACATA [CACACA_site4097]”, for which the “gcPBM binding intensity (ln)” value was found to be 7.28.

Regarding “TATTTTATATAAAGGTGTACTTATACAAAAATATAT [XGTACX_site7435]”, the “gcPBM binding intensity (ln)” value was 7.22.

Regarding “AAAAAAAGAATGTGAACACACACATTGAATATAATT [CACACA_site8341]”, the “gcPBM binding intensity (ln)” value is 6.79.

Regarding “TACATATTGATATATACACACAAAAAAATAAATTCT [CACACA_site6198]”, the “gcPBM binding intensity (ln)” value came to 7.

“TATGAGAAAAAAAGTACATGCACAAAATGTATATGT [TGCATGCA_site789]”: the “gcPBM binding intensity (ln)” value was found to be 7.3.

“TTGTATATTTTATGTACACACAATAAGTTAATATAA [CACACA_site4655]”: the “gcPBM binding intensity (ln)” value was determined as 7.29.

In the case of “TACGTAATAATATGCACACAAATAAACTTTATAAAT [CACACA_site3501]”, the “gcPBM binding intensity (ln)” value is 8.22.

Regarding ATATATAAAAATTAGGTGCATTAAATTAAAATATAT, the “gcPBM binding intensity (ln)” value was determined as 10.3.

For TTTTATATTTTAAGAGTGCATTTTATATCTTTTTCT, the “gcPBM binding intensity (ln)” value came to 8.74.

“TATACATATATTATATGTACATATATATATAATATA [XGTACX_site2942]”: the “gcPBM binding intensity (ln)” value stood at 7.26.

Consider “AATAATAATAGAAACACACACACATTTTTAAGAATA [CACACA_site6692]”, for which the “gcPBM binding intensity (ln)” value turned out to be 6.74.

Consider “TATATCTTAATATTTACACACATGCGCACCCATAAA [CACACA_site5349]”, for which the “gcPBM binding intensity (ln)” value is 12.

Take “TTGAAAAATCAGCACACACACAAATACATACATATT [CACACA_site7505]”: the “gcPBM binding intensity (ln)” value is 7.03.

As for “ATTATTAAAAATATGGGTACATATTATTGTTATATA [XGTACX_site1958]”, the “gcPBM binding intensity (ln)” value came to 6.89.

For the sequence “TACATATATTTTTATACATGCATAACTTAGGACTTT [TGCATGCA_site113]”, the “gcPBM binding intensity (ln)” value is 7.07.

As to “ATATGGTGATATAGGTGTACATTTTGATGCTTATTT [XGTACX_site4283]”, the “gcPBM binding intensity (ln)” value came to 6.95.

Turning to “TTTTAAGATATAAATTAATACTTATATATATAGATA [CACACA_negctrl_site22]”, the “gcPBM binding intensity (ln)” value came to 6.75.

Take “ATGTATGCAAAAATGGTGCATATTAAATGTATAACA [GTGCAC_site9722]”: the “gcPBM binding intensity (ln)” value stood at 11.1.

Turning to “GAATAAAGGAGAGGCACACATATATATATATATATA [CACACA_site2452]”, the “gcPBM binding intensity (ln)” value came out at 9.61.

“AATATATAAACACGTACACACACATATATGTATATA [CACACA_site9168]”: the “gcPBM binding intensity (ln)” value came to 7.39.

For “AAAATAAAAAATTAATGTACTTAGAATTGTCACTAA [XGTACX_site1346]”, the “gcPBM binding intensity (ln)” value stood at 6.79.

As for “GGTATATTAAAATAGGTGCATAAAACTAAGAGAAAA [GTGCAC_site9781]”, the “gcPBM binding intensity (ln)” value worked out at 11.

As for “ATAACAAAATGAAGAGTGCATTACCAAGTGGGTAAA [GTGCAC_site9450]”, the “gcPBM binding intensity (ln)” value stood at 8.64.

For the sequence “TTTTGTTTTAATTTTATTTGATTTTATTTGATTTAT [CACACA_negctrl_site692]”, the “gcPBM binding intensity (ln)” value was found to be 6.69.

Take TATATATATTTTTGTGTGCACTATAATATGAAAATA: the “gcPBM binding intensity (ln)” value amounted to 10.8.

Take “TATATATATATATATGTGCACTGAAAGAATTATACA [GTGCAC_site9586]”: the “gcPBM binding intensity (ln)” value amounted to 10.3.

Regarding “CAAAAAAAAAAAAAAACACACATTAAATTATAAAGA [CACACA_site2613]”, the “gcPBM binding intensity (ln)” value was determined as 6.77.

For TTTATTTTGTTTATGGTGCATTTTATGTAAATATAT, the “gcPBM binding intensity (ln)” value is 10.8.

As for “TTATACCATATTTATAGTACGTACAAATAAATCAAT [XGTACX_site4975]”, the “gcPBM binding intensity (ln)” value was determined as 7.3.

On to ATTTTTTTCTTAGGAGTGCACTTATATTTATTTTAT, for which the “gcPBM binding intensity (ln)” value worked out at 11.2.

In the case of “CTTTCATATGTTTTAACACACACGCATATATTATAG [CACACA_site7033]”, the “gcPBM binding intensity (ln)” value was 7.08.

Turning to “TTTCTTTTTTTTTAATGTACTTTTTTTATAAAAGGT [XGTACX_site5688]”, the “gcPBM binding intensity (ln)” value amounted to 7.27.

Take “GCATGTATAATGGTAGTGCATATAATAATATAATAA [GTGCAC_site9548]”: the “gcPBM binding intensity (ln)” value was determined as 9.06.

As for “CATATAAATAGACACACACACACATATAAATAAATA [CACACA_site7156]”, the “gcPBM binding intensity (ln)” value turned out to be 7.23.

Turning to “GGTAGAAAATCAGTTAAACACACACCGAAAAAAAAA [CACACA_site8934]”, the “gcPBM binding intensity (ln)” value is 7.24.

“AAAATATAATATATTGCACACAAAAAGTGAATTATT [CACACA_site8489]”: the “gcPBM binding intensity (ln)” value is 6.95.

For the sequence “CCATAGATATTTTATACACACATATAATATATTAAT [CACACA_site373]”, the “gcPBM binding intensity (ln)” value turned out to be 7.17.

With “ATATAAATTTTTTATGAACACACAAATACAGACACT [CACACA_site8848]”, the “gcPBM binding intensity (ln)” value came to 7.37.

Turning to “AATTTGGTGTGTGTAAAAGTATGTGTCTATATTTAT [GTGCAC_negctrl_site166]”, the “gcPBM binding intensity (ln)” value was 7.11.

For the sequence “AATAAGTAACAAAATACACACATATAGGTAATTATA [CACACA_site6949]”, the “gcPBM binding intensity (ln)” value was 6.83.

Take “TAATGATAAATACATACACACAAAAAATAATATATA [CACACA_site2576]”: the “gcPBM binding intensity (ln)” value was 6.85.

Consider “TGTGTTCATATATGCACACGCATATATATTATTGTT [CACACA_site3822]”, for which the “gcPBM binding intensity (ln)” value amounted to 7.02.

Consider “TTTTATGCATGTGAAGTGCAAAATAAAAAATAAAAT [GTGCAC_site9612]”, for which the “gcPBM binding intensity (ln)” value worked out at 10.2.

Consider “TGTTTATTTTTTTTATGTACTTATTTTTTATTGCAT [XGTACX_site719]”, for which the “gcPBM binding intensity (ln)” value is 7.61.

As to “ATTTTTTCATATTCTACACACGTGAACAAATGAGTC [CACACA_site5635]”, the “gcPBM binding intensity (ln)” value was 7.21.

With “ATAAATATTGGGTGCACACACATAATATATATATAT [CACACA_site2272]”, the “gcPBM binding intensity (ln)” value worked out at 12.2.

“TTCATTGTGTTAACGGTGCATATATTTTTTCACCGT [GTGCAC_site9464]”: the “gcPBM binding intensity (ln)” value came to 10.3.

As for “ATAATATTTAGGTGTGCACACAAACATACATATATA [CACACA_site9120]”, the “gcPBM binding intensity (ln)” value came out at 8.81.

“AGAATATCAAAATAAAGTACATTTATTATATATATG [XGTACX_site7100]”: the “gcPBM binding intensity (ln)” value came to 7.15.

Take “TGATAAGTATACTAAAGTACATGAAAAATAACTTCC [XGTACX_site6908]”: the “gcPBM binding intensity (ln)” value was found to be 6.87.

For the sequence “TAGAATAAATTAATTACACACGGAATTATATATATA [CACACA_site1616]”, the “gcPBM binding intensity (ln)” value worked out at 7.83.

Take “ATTCCTTGGTTGTATAGTACTTTGGTTAAACATAAA [XGTACX_site6967]”: the “gcPBM binding intensity (ln)” value is 7.4.

As for “TAGAAAAACATTACGTGTACCAAACATCCTAGCAAC [XGTACX_site4888]”, the “gcPBM binding intensity (ln)” value came to 7.19.

For the sequence “ATATAAAATACATGGGTGCAATATATTAAACAAATA [GTGCAC_site9421]”, the “gcPBM binding intensity (ln)” value amounted to 10.8.
